A selection: hits, their analogues and other compounds. The true share with any hit is near 0.9%.
Six1-Eya2 inh = Six1/Eya2 interaction inhibition; Q15475+O00167; AlphaScreen GST-Six1/His-Eya2 binding, biochemical; stronger effect = lower value; activity change, % (concentration not given with the values); hit rate 0.56% among 360,000; AID 651725; in the data active means activity change below about -65%; inconclusive means mostly about -30% to -63%
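Homogeneous AlphaScreen proximity assay pairing GST-Six1 with His-tagged Eya2 (added as 5X mix: 250 nM and 500 nM) in 50 mM Tris pH 8.0, 300 mM NaCl, 1 mM TCEP. Glutathione donor and nickel acceptor beads; 1 h, 37 °C, dark.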
L3MBTL1 inh = L3MBTL1 (human) inhibition; Q9Y468; AlphaScreen L3MBTL1–H3K9me1 peptide binding; Potency, µM (highest dose often 57.1 µM), most hits filed as inhibitors; hit rate 0.66% among 230,000; further: nearly all actives have a fitted effect of over 60% in size
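Displacement of a biotinylated histone H3(1-15) peptide monomethylated at Lys9 (75 nM) from L3MBTL1 (50 nM) was measured by AlphaScreen after a 30 min room-temperature compound incubation; cefsulodin titration served as intraplate control.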
CtBP-E1A blk = CtBP/E1A binding inhibition | activity change, % (no concentration beside the values) | AlphaScreen GST-E1A/His-CtBP binding, 1536-well; stronger effect = lower value | AID 651724 | hit rate 0.49% among 340,000; in the data active means activity change below about -65%; inconclusive means mostly about -30% to -63%
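Homogeneous bead-based format: GST-tagged E1A captured on glutathione donor beads, His-tagged CtBP on nickel acceptor beads; compounds precede bead addition by 2 h at 37 °C.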
Eya2 phos inh = inhibitors of human Eya2 phosphatase activity; recombinant Eya2, OMFP fluorescence dephosphorylation (OMFP is methylfluorescein phosphate); Potency, µM (doses to about 76.9 µM), actives largely listed as inhibitors; hit rate 0.006% among 330,000
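Eya2 (0.2 uM) preincubated 10 min at ambient with compound, then OMFP substrate added at 50 uM; 10 min reaction in 50 mM HEPES pH 7.5, 50 mM NaCl, 5 uM MgCl2, 0.05% BSA, 1 mM DTT. Fluorescence read at Ex 485/Em 525 nm.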
B2AR arrestin = recruits beta-arrestin to the human beta2-adrenergic receptor; P07550; beta-arrestin recruitment to beta2AR, cell-based reporter; Potency, µM (top dose mostly 46.1 µM), hits mostly activators; hit rate 0.02% among 330,000; AID 492947; further: nearly all actives have a fitted effect of over 65% in size
Target sequence (P07550 whole entry, looked up): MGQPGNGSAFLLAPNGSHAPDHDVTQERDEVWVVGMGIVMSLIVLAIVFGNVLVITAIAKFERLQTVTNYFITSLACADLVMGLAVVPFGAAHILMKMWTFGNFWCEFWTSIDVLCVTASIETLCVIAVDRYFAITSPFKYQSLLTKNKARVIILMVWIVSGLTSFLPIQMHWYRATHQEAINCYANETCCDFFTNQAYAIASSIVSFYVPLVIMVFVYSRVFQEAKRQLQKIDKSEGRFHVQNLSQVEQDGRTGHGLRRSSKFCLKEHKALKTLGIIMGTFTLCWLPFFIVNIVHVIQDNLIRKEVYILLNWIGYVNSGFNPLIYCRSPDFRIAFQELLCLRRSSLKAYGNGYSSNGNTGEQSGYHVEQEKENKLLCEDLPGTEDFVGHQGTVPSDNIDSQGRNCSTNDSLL
Of the large screens only hits and unclear results are named; the others gave an inactive call. Unless noted, the call rests on the fitted dose curve; in most records, active means well fitted curve in the direction sought with a large enough effect; inconclusive means small, poorly fitted or top-dose-only effect, or another doubt; inactive means no such curve, though single readings can be large; an effect the other way counts as inactive or inconclusive.

CCCCN(C(=O)COC(=O)c1ccc(C=O)cc1)c1c(N)n(CCC)c(=O)[nH]c1=O	none
NC(=S)N/N=C/c1ccccc1OC(=O)/C=C/c1ccccc1	Six1-Eya2 inh inconclusive, CtBP-E1A blk -93.3, B2AR arrestin inconclusive (no result: L3MBTL1 inh)
CCOc1ccc(CCNc2ccc3nnc(-c4ccccc4)n3n2)cc1OCC	Six1-Eya2 inh -71.9, CtBP-E1A blk inconclusive
COc1ccc(OC)c(/C=C/C(=O)OCC(=O)N2C(C)CCCC2C)c1 (stereo unspecified)	Six1-Eya2 inh -67, CtBP-E1A blk -94
O=C(OC[C@H]1O[C@@H](OC(=O)c2cc(O)c(O)c(OC(=O)c3cc(O)c(O)c(O)c3)c2)[C@H](OC(=O)c2cc(O)c(O)c(OC(=O)c3cc(O)c(O)c(O)c3)c2)[C@@H](OC(=O)c2cc(O)c(O)c(OC(=O)c3cc(O)c(O)c(O)c3)c2)[C@@H]1OC(=O)c1cc(O)c(O)c(OC(=O)c2cc(O)c(O)c(O)c2)c1)c1cc(O)c(O)c(OC(=O)c2cc(O)c(O)c(O)c2)c1	L3MBTL1 inh 0.1µM (no result: Six1-Eya2 inh, CtBP-E1A blk)
Cc1ncc(CO)c(/C=N/NC(=O)c2ccc(Br)cc2)c1O	L3MBTL1 inh inconclusive (no result: Six1-Eya2 inh, CtBP-E1A blk)
C/C(=N\Nc1ccc(Cl)c(C(=O)O)c1)c1ccccn1	none
COC(=O)c1ccc(OC(=O)/C=C/c2ccco2)cc1	Six1-Eya2 inh -84.8, CtBP-E1A blk -92.6 (no result: L3MBTL1 inh)
Cc1cccc(N2CCC(N3CCN(C4CCCCC4)C(CCO)C3)CC2)c1C (stereo unspecified)	L3MBTL1 inh 16µM
COC(C)c1oc2c(C)c3oc(=O)cc(C)c3cc2c1C (stereo unspecified)	none (no result: L3MBTL1 inh, Eya2 phos inh, B2AR arrestin)
C=CCn1c(SCC(=O)Nc2ccc3c(c2)OCO3)nnc1-c1ccccc1	none
NC(COCc1ccccc1)c1csc(Nc2cc(NCCCO)ncn2)n1 (stereo unspecified)	Six1-Eya2 inh -86.4, CtBP-E1A blk -86.0 (no result: L3MBTL1 inh, Eya2 phos inh, B2AR arrestin)
Cc1cc(C)c(C)c(S(=O)(=O)N2CCC(C(=O)N3CCCCCCC3)CC2)c1C	none (no result: L3MBTL1 inh)
O=C(COc1ccccc1[N+](=O)[O-])OCC(=O)c1ccc(Br)s1	none
COc1cc(NC(=O)CN2C(=O)COc3ccc(S(=O)(=O)N4CCCC4)cc32)cc(OC)c1	Six1-Eya2 inh inconclusive, CtBP-E1A blk -77 (no result: L3MBTL1 inh)
Cc1cc2nc(-c3ccc(SCC(=O)N4CCN(C(=O)c5ccco5)CC4)nc3)[nH]c2cc1C	L3MBTL1 inh 32µM
O=C(Nc1ccc(F)cc1)c1nc[nH]c1C(=O)O	Six1-Eya2 inh -76.9 (no result: L3MBTL1 inh, CtBP-E1A blk)
COCCNc1nc(NCCOc2ccccc2)c2sc(-c3ccccc3)cc2n1	none (no result: L3MBTL1 inh, Eya2 phos inh, B2AR arrestin)
Cc1ccc(NC(=S)NNC(=O)c2nnn(-c3ccccc3)c2C)cc1	Six1-Eya2 inh -75.0, L3MBTL1 inh inconclusive
O=C(O)C1CCCCC1C(=O)Nc1cccc(Br)c1 (stereo unspecified)	L3MBTL1 inh 12.6µM
S=c1nc(-c2ccccn2)c(-c2ccccn2)n[nH]1	Six1-Eya2 inh -83, CtBP-E1A blk -89 (no result: L3MBTL1 inh, Eya2 phos inh, B2AR arrestin)
O=C1CCCC(O)=C1N=Nc1ccc(C(=O)O)cc1	Six1-Eya2 inh inconclusive, L3MBTL1 inh 3.2µM
CCCCn1c(N)c(N(CCOC)C(=O)C(C)N2C(=O)c3ccccc3C2=O)c(=O)[nH]c1=O (stereo unspecified)	none
COc1ccc(/C=C/C(=O)Oc2ccc(C)cc2)cc1	CtBP-E1A blk -70, Eya2 phos inh inconclusive
CC(=O)c1ccc(OC(=O)CCc2nc3ccccc3s2)cc1	none
CN(C)c1ccc(N=Nc2ccc(C(=O)O)cc2)cc1	none (no result: L3MBTL1 inh)
NC(=S)NN=C1CSSC1	Six1-Eya2 inh -93.9, CtBP-E1A blk -89.2 (no result: L3MBTL1 inh, Eya2 phos inh, B2AR arrestin)
Nc1c(C(=O)NC2CC2)sc2nc3c(c(-c4ccco4)c12)CC/C3=C/c1ccco1	Six1-Eya2 inh inconclusive, L3MBTL1 inh 0.89µM
CCOc1ccc(NC(=O)CC(NCc2ccccn2)C(=O)O)cc1 (stereo unspecified)	Six1-Eya2 inh -90, CtBP-E1A blk -92 (no result: L3MBTL1 inh)
O=C(Nc1nc(-c2ccco2)c(-c2ccco2)s1)c1c(F)cccc1Cl	L3MBTL1 inh inconclusive (no result: CtBP-E1A blk)
NC(=S)N/N=C/c1ccccc1OC(=O)c1cc2ccccc2oc1=O	Six1-Eya2 inh inconclusive, B2AR arrestin 12.6µM (no result: L3MBTL1 inh, CtBP-E1A blk)
COc1ccc(CN(C)Cc2c(O)ccc3ccccc23)cc1	none (no result: L3MBTL1 inh)
COc1cccc(C=NNC(=O)c2ccncc2)c1O	Six1-Eya2 inh -80.0, CtBP-E1A blk -94.0 (no result: L3MBTL1 inh, Eya2 phos inh, B2AR arrestin)
CCOc1ccc2[nH]c3ncccc3c(=O)c2c1	none (no result: L3MBTL1 inh)
NC(=S)N/N=C\c1ccccc1OCc1ccccc1	none
CCC(C(=O)NCCCN1CC(C)CC(C)C1)n1ncn2c(cc3occc32)c1=O (stereo unspecified)	none (no result: L3MBTL1 inh)
